Screening data (PubChem BioAssay)
This is a sample that favours compounds with a hit; in the whole collection about 7.8% have one here.
Shh pathway inh – blocks Sonic Hedgehog signaling. Shh-LIGHT2 Gli-luciferase reporter, 30 h. inhibition, % (concentration not given with the values). 22,000 tested, 2.1% active. AID 2313;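 active means mean inhibition across valid replicates above about 65%, limit read from the data; inconclusive means mean under the limit, yet half or more replicates past it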;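 further: pathway switched on by Shh-conditioned medium diluted 1 in 25 in low serum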
MITF inh – inhibitors of MITF | 37,000 tested, 0.28% active | AID 2240 | TRPM1 promoter luciferase, luminescence, 24 h | inhibition, % (test concentration not listed); in the data active means inhibition above about 85%; inconclusive means no clear call, values can overlap the other calls; inactive means below about 68%;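 further: human melanocyte line stably carrying TRPM1 promoter luciferase reporter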
NOMO-1 viab – STK33 inhibitor candidate reducing NOMO-1 cell viability; NOMO-1 AML viability, CellTiter-Glo luminescence, 72 h; inhibition, % (concentration not given with the values); 37,000 tested, 7.5% active; AID 2330; in the data active means inhibition above about 80%; inconclusive means no clear call, values can overlap the other calls
Active calls of the source: *.

`O=C(CCCN1CCC2(CC1)C(=O)N(Cc1cccc(F)c1)CN2c1ccccc1)c1ccc(F)cc1` gave Shh pathway inh inconclusive, MITF inh 76 and NOMO-1 viab 91*.
For CC[C@H]1CN2CCc3cc(OC)c(OC)cc3[C@@H]2C[C@@H]1C[C@H]1NCCc2cc(O)c(OC)cc21 the results were Shh pathway inh 86*, MITF inh 88* and NOMO-1 viab 120*.
O=c1c2ccccc2nc(CSc2ccccn2)n1-c1cccc(C(F)(F)F)c1 was read as MITF inh 4 and NOMO-1 viab 16.
Screening O=c1ccc2cc(OC3O[C@H](CO)[C@@H](O)[C@H](O)[C@H]3O)c(O)cc2o1 (stereo partly drawn) returned Shh pathway inh -58, MITF inh -6 and NOMO-1 viab -7.
`c1ccc(CSc2nnc(-c3ccccc3)o2)cc1` gave Shh pathway inh -65, MITF inh -29 and NOMO-1 viab 39.
`COP(=S)(OC)SCn1nnc2ccccc2c1=O` gave Shh pathway inh -42, MITF inh -4 and NOMO-1 viab -19.
`CNC(=O)O/N=C(/C)SC` gave Shh pathway inh -28, MITF inh -5 and NOMO-1 viab -11.
For COc1cc([C@@H]2c3cc4c(cc3[C@@H](O)C3COC(=O)C32)OCO4)cc(OC)c1O (stereo partly drawn) the results were Shh pathway inh 90*, MITF inh 44 and NOMO-1 viab 102*.
For COCc1cc(OC(=O)N(C)C)nc2c1c(-c1cccs1)nn2C the results were Shh pathway inh 19, MITF inh 0 and NOMO-1 viab 18.
Screening CC1OC(O[C@H]2C[C@@H](O)[C@]3(CO)[C@H]4[C@H](O)C[C@]5(C)[C@@H](C6=CC(=O)OC6)CC[C@]5(O)[C@@H]4CC[C@]3(O)C2)C(O)C(O)C1O (stereo partly drawn) returned Shh pathway inh -25, MITF inh 6 and NOMO-1 viab 98*.
Screening CCN1C[C@]2(C)CC[C@H](OC)[C@@]34C1[C@@]1(OCO[C@@]15C[C@H](OC)[C@H]1C[C@]3(O)[C@@H]5[C@H]1OC)[C@@H](OC(C)=O)[C@H]24 returned Shh pathway inh 3, MITF inh -6 and NOMO-1 viab 11.
For C[C@H]1C(=O)O[C@@H]2CCN3CC=C(COC(=O)[C@](C)(O)[C@]1(C)O)[C@H]23 the results were Shh pathway inh -37, MITF inh 7 and NOMO-1 viab 0.
Screening Cc1nn(Cc2cccc(C(=O)Nc3ccc4oc(=O)cc(C(F)(F)F)c4c3)c2)c(C)c1Cl returned MITF inh 15 and NOMO-1 viab 37.
COC(=O)C1CC(=O)C[C@H]2[C@]3(C)C[C@@H](c4ccoc4)OC(=O)[C@H]3CC[C@@]12C (stereo partly drawn) was read as Shh pathway inh 0, MITF inh -20 and NOMO-1 viab 1.
Screening COC1CC(OC2CCC3(C)C(CCC4(O)C3CC(OC(=O)c3ccccc3)C3(C)C(O)(C(C)=O)CCC43O)C2)OC(C)C1OC1CC(OC)C(OC2OC(C)C(O)C(OC)C2O)C(C)O1 (stereo not drawn) returned Shh pathway inh -2, MITF inh -7 and NOMO-1 viab 32.
`COc1ccc2c(c1OC)C(=O)O[C@H]2[C@H]1c2cc3c(cc2CCN1C)OCO3` gave Shh pathway inh 53, MITF inh -3 and NOMO-1 viab 15.
Screening C=C(C)[C@H]1O[C@H]2CC[C@@]3(C)[C@@](O)(CC[C@H]4[C@@H]5OC(C)(C)[C@H]6C[C@@H]7C(=C)Cc8c(Cl)cc9[nH]c(c5c9c8[C@@]76O)[C@@]43C)[C@]23O[C@@H]3[C@H]1O returned Shh pathway inh -12, MITF inh 52 and NOMO-1 viab 116*.
`C=CC1C[N+]2([O-])CCC1CC2C(O)c1ccnc2ccc(OC)cc12` (stereo not drawn) gave Shh pathway inh -37.
N[C@H]1C[C@@H]1c1ccccc1 was read as Shh pathway inh inconclusive, MITF inh -13 and NOMO-1 viab 31.
COc1cc(C2c3cc4c(cc3CC3COC(=O)C32)OCO4)cc(OC)c1OC (stereo not drawn) was read as Shh pathway inh 80*, MITF inh 48 and NOMO-1 viab 118*.
`CCCCC/C=C\C/C=C\C/C=C\C/C=C\CCCC(=O)NCC(=O)O` gave Shh pathway inh 13, MITF inh 16 and NOMO-1 viab 0.
Screening CC(C)C[C@H]1C(=O)N2CCC[C@H]2[C@]2(O)O[C@](NC(=O)[C@@H]3C=C4c5cccc6[nH]cc(c56)C[C@H]4N(C)C3)(C(C)C)C(=O)N12 returned Shh pathway inh -23, MITF inh -1 and NOMO-1 viab inconclusive.
CCOC(=O)CN1C(=O)C2(C(C(=O)OCC)=C(N)OC3=C2C(=O)CC(C)(C)C3)c2ccccc21 (stereo not drawn) was read as Shh pathway inh 29, MITF inh 16 and NOMO-1 viab 2.
CO/C1=C/C(C)=C/[C@@H](C)[C@@H](O)[C@@H](C)C/C(C)=C/C=C\[C@H](OC)[C@@H]([C@@H](C)[C@@H](O)[C@H](C)[C@@]2(O)C[C@@H](O)[C@H](C)[C@@H](C(C)C)O2)OC1=O was read as Shh pathway inh 97*, MITF inh -61 and NOMO-1 viab 142*.
`COc1cc2c(cc1OC)[C@@]13CCN4CC5=CCO[C@H]6CC(=O)N2[C@H]1[C@H]6[C@H]5C[C@H]43` gave Shh pathway inh 12, MITF inh 9 and NOMO-1 viab 15.
C[C@H]1O[C@@H](O[C@H]2[C@@H](O)C[C@H](O[C@H]3[C@@H](O)C[C@H](O[C@H]4CC[C@]5(C)C6CC[C@]7(C)[C@@H](C8=CC(=O)OC8)CC[C@]7(O)C6CC[C@@H]5C4)O[C@@H]3C)O[C@@H]2C)C[C@H](O)[C@@H]1O (stereo partly drawn) was read as Shh pathway inh -15, MITF inh 17 and NOMO-1 viab 111*.
`Cc1ccnc(NC(c2ccccc2[N+](=O)[O-])c2ccc3ccc(C)nc3c2O)c1` (stereo not drawn) gave MITF inh 57 and NOMO-1 viab 124*.
Screening C[C@]12C=CC(=O)C=C1CC[C@@H]1C2CC[C@]2(C)C(=O)CCC12 (stereo partly drawn) returned Shh pathway inh -5, MITF inh -16 and NOMO-1 viab 12.
`C[C@H]1O[C@@H](O[C@H]2C[C@@H](O)[C@]3(CO)C4C(CC[C@]3(O)C2)[C@@]2(O)CC[C@H](C3=CC(=O)OC3)[C@@]2(C)C[C@H]4O)[C@@H](O)[C@@H](O)[C@H]1O` (stereo partly drawn) gave Shh pathway inh -22, MITF inh 31 and NOMO-1 viab 121*.
For Cc1cc(C)cc(C(=O)OC2CC3CCC(C2)N3C)c1 (stereo not drawn) the results were Shh pathway inh 14, MITF inh -6 and NOMO-1 viab 36.
`CCCN1CCO[C@@H]2c3cc(O)ccc3OC[C@H]21` gave Shh pathway inh -1, MITF inh -29 and NOMO-1 viab 13.
COc1cc(OC)c(OC)cc1C=O was read as Shh pathway inh -35, MITF inh -49 and NOMO-1 viab 8.
Screening COc1cc2c(cc1O)CC1c3c(cc(O)c(OC)c3-2)CCN1C (stereo not drawn) returned Shh pathway inh -16, MITF inh 20 and NOMO-1 viab 27.
